Records with an inconclusive call do not appear. Calls of active or inactive are those of the source. Unless noted, calls come from the whole dose curve; as a rule, active = well fitted curve in the direction sought with a large enough effect; inconclusive = small, poorly fitted or top-dose-only effect, or another doubt; inactive = no such curve, though single readings can be large; an effect the other way counts as inactive or inconclusive.
Experiments:
[1] = Cytometric Cell-Based qHTS for Inhibitors of the mTORC1 Signaling Pathway in MEF (Tsc2-/-, p53-/-) Cells (AID 2660);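 note: percent of cells above a phospho-rpS6 to PI ratio cutoff in each well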
Method in brief: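 Tsc2-/-, p53-/- MEFs (empty vector) exposed to compound 24 h at 37 C, fixed, stained with Alexa-488 anti-phospho-rpS6 Ser235/236 and propidium iodide. Acumen laser scanning; phospho-S6/PI ratio thresholded against 7.5 nM rapamycin, reported as % positive cells.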

[2] = High Content Imaging Cell-Based qHTS for Inhibitors of the mTORC1 Signaling Pathway in MEF (Tsc2-/-, p53-/-) Cells (AID 2666); settings: at 38.3 µM (top of the series);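 note: percent of cells scored positive for phospho-rpS6 Ser235/236 immunostaining by imaging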
Method in brief: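 Cells were plated, dosed with compound after 24 hrs, and incubated another 24 hrs at 37 degree Celsius. Fixed cells were immunostained for phospho-rpS6 Ser235/236 and counterstained, and the normalized signal was scored as % active cells against rapamycin and DMSO controls.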

[3] = Cytometry Cell-Based qHTS for Inhibitors of the mTORC1 Signaling Pathway in MEF cells (AID 2668);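 note: Tsc2-/- p53-/- mouse embryonic fibroblasts stably re-expressing wild-type Tsc2; percent cells positive for phospho-rpS6 Ser235/236 relative to propidium iodide stain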
Method in brief: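 Read-out: phospho-rpS6 Ser235/236 immunofluorescence normalized to propidium iodide intensity, scored as % active cells against a rapamycin (7.5 nM) threshold. Cells: Tsc2-/-, p53-/- MEFs stably expressing WT Tsc2, compound-treated 24 hrs at 37 degree Celsius.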

[4] = biological target: Ubiquitin carboxyl-terminal hydrolase 2 (Homo sapiens) (UniProt O75604); experiment: qHTS Validation Assay for Inhibitors of Ubiquitin-specific Protease USP2a Using CHOP2 as the Reporter (AID 463106)
Method in brief: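 10nM USP2 core + cpd, 30min RT; add 25nM Ub-CHOP2/25nM substrate; 60min RT; FI 485/531nm. Buffer Tris pH 8.0, CaCl2, BME, CHAPS. Norm. to NEM = 100% inhibition; time-zero read flags fluorescent artifacts.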

[5] = biological target: DNA polymerase III PolC-type (Bacillus subtilis (strain 168)) (UniProt P13267); experiment: qHTS Validation Assay for the Inhibitors of DNA Replication in Gram-Positive Bacteria (AID 485295);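 note: reconstituted holoenzyme with PolC plus beta clamp SSB and primase; PicoGreen fluorescence of double-stranded DNA made on primed circular M13 template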
Method in brief: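 PicoGreen fluorescence (ex 480–485/em 535–540 nm) reports dsDNA synthesized on ssM13Gori template with dNTPs/NTPs. Enzyme: holoenzyme rebuilt from purified PolC, beta subunit, SSB and primase. Compound preincubated before substrate addition; RT throughout.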

[6] = biological target: Tumor susceptibility gene 101 protein (Homo sapiens) (UniProt Q99816); experiment: qHTS Validation Assay for Iinhibitors of HIV-1 Budding by Blocking the Interaction of PTAP/TSG101 (AID 485342; calls by dose curve)
Method in brief: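 FP read-out: FITC-PTAP peptide, 50 nM final, binding Tsg101 binding domain, 10 uM final; 20 min r.t.; 10 mM HEPES pH 7.5, 0.15 M NaCl, 0.01% Tween 20, 3 mM EDTA, 0.1 mM TCEP.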

[7] = biological target: ATP-dependent 6-phosphofructokinase (Trypanosoma brucei brucei) (UniProt O15648); experiment: qHTS Validation Assay to Find Inhibitors of T. brucei phosphofructokinase (AID 485368); settings: outcome: dose series up to 57.5 µM
Method in brief: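 Activity was read as ADP production by luminescence (ADP-Glo) after 45 min at room temperature. The enzyme was 1.25nM PFK in 0.1M TEA pH 8.0 with 0.5 mM F6P, 0.1mM ATP and 5 mM MgCl2. Compounds were titrated up to 57 uM and % activity normalized to no-enzyme and full-enzyme controls.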

[8] = Quantitative high throughput screen for delayed death inhibitors of the malarial parasite plastid, 48 hour incubation (AID 488752); note: nearly all actives have a fitted effect of over 65% in size
Method in brief: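 Readout is firefly luciferase luminescence from a reporter integrated into the parasite genome, with lower signal taken as inhibited growth. Infected red cells (0.1% parasitemia, 2% hematocrit final) are cultured with compound for one 48 h cycle at 37 C.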

[9] = biological target: Thioredoxin reductase 1, cytoplasmic (Rattus norvegicus) (UniProt O89049); experiment: qHTS Assay for Substrates of Mammalian Selenoprotein Thioredoxin Reductase 1 (TrxR1) (AID 488772);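 note: NADPH fluorescence in the first read after selenite addition and not the 8 min delta; a drop in NADPH fluorescence below the no-compound background marks a TrxR1 substrate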
Method in brief: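 Quantitative HTS in Tris-HCl buffer at pH 7.5 with EDTA and Tween-20, using rat TrxR1, 400 uM NADPH and 400 uM selenite (final). A fall in initial NADPH fluorescence relative to background marked substrate behaviour.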

[10] = biological target: Thioredoxin reductase 1, cytoplasmic (Rattus norvegicus) (UniProt O89049); experiment: qHTS Assay for Inhibitors of Mammalian Selenoprotein Thioredoxin Reductase 1 (TrxR1) (AID 488773);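 note: drop in NADPH fluorescence over an 8 min run after selenite addition; nearly all actives have a fitted effect of over 40% in size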
Method in brief: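 Steps: enzyme (90 nM) plus NADPH (400 uM final), 5 min at ~22 deg C; compound added, 15 min; selenite (400 uM final) added; fluorescence followed for 8 min. Concentration-response curves derived from the normalized delta values.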

[11] = biological target: Flap endonuclease 1 (Homo sapiens) (UniProt P39748); experiment: qHTS Validation Assay for the Inhibitors of Human Flap endonuclease 1 (FEN1) (AID 488816)
Method in brief: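 Readings taken at 0 and 15 min after starting the reaction with 50 nM (final) substrate supplied the signal. Compounds had first sat with 10 nM FEN1 reagent for 15 min at room temperature. Values come from Hill-equation concentration-response fits.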

[12] = biological target: M-phase phosphoprotein 8 (Homo sapiens) (UniProt Q99549); experiment: qHTS Validation Assay for Inhibitors for MPP8 Chromodomain Interactions with Methylated Histone Tails (AID 488949);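 note: AlphaScreen signal from MPP8 chromodomain bound to biotinylated H3K9me3 peptide; top concentration of the series differs between compounds; nearly all actives have a fitted effect of over 55% in size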
Method in brief: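 AlphaScreen read-out: streptavidin donor and nickel chelate acceptor beads (final 10 ug/mL), 30 min in the dark at RT. Complex of 50 nM MPP8 and 50 nM b-H3(1-18)K9me3 peptide had been exposed to compounds for 30 min beforehand.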

[13] = biological target: Chromobox protein homolog 1 (Homo sapiens) (UniProt P83916); experiment: qHTS Validation Assay for Inhibitors of HP1-beta Chromodomain Interactions with Methylated Histone Tails (AID 488953);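 note: loss of AlphaScreen luminescence from HP1-beta binding biotinylated H3K9me3 peptide; nearly all actives have a fitted effect of over 50% in size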
Method in brief: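 50 nM HP1-beta + 50 nM biotin-H3(1-18)K9me3, PBS pH 7.4, 0.01% Tween-20, 30 min RT; compound added, 30 min RT; AlphaScreen beads 10 ug/mL final, 30 min dark; luminescence read.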

[14] = biological target: Methanococcus maripaludis chaperonin (MmCpn) (UniProt Q6LX38); experiment: High-Throughput Screening for Modulators of Cytosolic Chaperonin Activity: MmCpn Primary Screen (AID 488978);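 note: 50 nM MmCpn enzyme hydrolysing 30 µM ATP at 37 °C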
Method in brief: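 ADP formation read by HTRF Transcreener, 665/590 nm emission after 320 nm excitation. Enzyme: archaeal chaperonin at 50 nM final; substrate ATP 30 uM final; 10 min, 37C, after 5 min compound preincubation at RT.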

[15] = Validation screen for inhibitors of Lassa infection (AID 463096; calls by dose curve)
[16] = biological target: ATP-dependent DNA helicase Q1 (Homo sapiens) (UniProt P46063); experiment: qHTS Validation Assay for Inhibitors of RecQ-Like Dna Helicase 1 (RECQ1) (AID 2353)
Method in brief: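 50 nM RECQ1T1 preincubated 15 min with compound in Tris pH 8.0 buffer with MgCl2, DTT, Tween-20 and 2.5 ug/ml poly(dI-dC); started with 200 nM TAMRA/BHQ-2 forked duplex and 2 mM ATP. Unwinding read as fluorescence (525/598 nm), two reads 2 h apart.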

[17] = biological target: RecQ-like DNA helicase BLM (Homo sapiens) (UniProt P54132); experiment: qHTS Validation Assay for Inhibitors of Bloom's syndrome helicase (BLM) (AID 2364)
Method in brief: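 Forked 20-bp duplex substrate (200 nM, TAMRA/BHQ-2) plus 2 mM ATP added after 15 min compound preincubation with 50 nM enzyme, pH 8.0, poly(dI-dC) 2.5 ug/ml. Strand separation followed by fluorescence (525/598 nm) over 2 h, normalized to enzyme-free and DMSO controls.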

[18] = Validation screen for small molecules that induce DNA re-replication in MCF 10A normal breast cells (AID 463097); note: nearly all actives have a fitted effect of over 60% in size
Method in brief: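 250 MCF 10A cells/well; compound pin-transferred; 48 hr, 37 C, 5% CO2; Hoechst 40 min; imaged 405/500-530 nm. Hits = more high-intensity nuclei.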

[19] = qHTS Validation Assay to Find Inhibitors of Chronic Active B-Cell Receptor Signaling (AID 485345; active = well fitted curve in the direction sought with a large enough effect in the main read-out, with a control signal flat, not every such curve was filed as active)
Method in brief: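 Read-out: ratio of filter-corrected green (IkappaBalpha fusion) to red (native) luciferase signal in doxycycline-induced TMD8 cells after 4 h at 37C. Titration spanned 46 uM–3 nM; Data were normalised to basal cells and 10 uM MG-132 wells.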

[20] = Quantitative high throughput screen for delayed death inhibitors of the malarial parasite plastid, 96 hour incubation (AID 488745);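 note: luciferase-expressing P. falciparum in erythrocytes at 2% hematocrit and 0.1% parasitemia; nearly all actives have a fitted effect of over 70% in size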
Method in brief: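 Infected erythrocytes were added to compound in Albumax-supplemented RPMI 1640 at 0.1% parasitemia and 2% hematocrit (final), incubated 96 h at 37 C under 5% CO2, then luciferase reagent was added and luminescence measured.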

Measured: Potency

Methanococcus maripaludis chaperonin (MmCpn), sequence (Q6LX38 1-543): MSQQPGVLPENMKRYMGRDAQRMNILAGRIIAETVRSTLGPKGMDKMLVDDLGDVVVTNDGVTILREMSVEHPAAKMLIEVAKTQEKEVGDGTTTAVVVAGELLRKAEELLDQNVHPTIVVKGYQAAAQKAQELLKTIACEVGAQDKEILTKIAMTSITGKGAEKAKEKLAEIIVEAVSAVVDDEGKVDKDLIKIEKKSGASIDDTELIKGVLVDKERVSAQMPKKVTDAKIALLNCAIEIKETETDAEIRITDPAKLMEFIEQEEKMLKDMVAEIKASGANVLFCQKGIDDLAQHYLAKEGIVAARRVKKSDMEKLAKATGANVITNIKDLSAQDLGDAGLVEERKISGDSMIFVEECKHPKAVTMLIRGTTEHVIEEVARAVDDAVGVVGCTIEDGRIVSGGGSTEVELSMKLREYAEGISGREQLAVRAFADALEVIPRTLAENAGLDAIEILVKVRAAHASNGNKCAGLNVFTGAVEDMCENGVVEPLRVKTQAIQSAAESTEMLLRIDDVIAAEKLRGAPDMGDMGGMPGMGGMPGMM
Tumor susceptibility gene 101 protein (Homo sapiens), sequence (Q99816 whole entry, looked up, the tested form may be a part): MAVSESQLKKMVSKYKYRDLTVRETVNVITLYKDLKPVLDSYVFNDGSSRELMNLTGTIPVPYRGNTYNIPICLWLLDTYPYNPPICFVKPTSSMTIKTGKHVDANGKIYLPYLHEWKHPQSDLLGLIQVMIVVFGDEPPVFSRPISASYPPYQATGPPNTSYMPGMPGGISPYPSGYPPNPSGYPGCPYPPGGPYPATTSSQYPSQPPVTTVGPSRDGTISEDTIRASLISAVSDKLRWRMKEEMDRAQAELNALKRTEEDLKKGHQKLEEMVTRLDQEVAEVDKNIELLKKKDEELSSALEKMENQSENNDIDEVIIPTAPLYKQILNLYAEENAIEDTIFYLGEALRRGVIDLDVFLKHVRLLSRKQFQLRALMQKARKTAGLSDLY
ATP-dependent DNA helicase Q1 (Homo sapiens), sequence (P46063 whole entry, looked up): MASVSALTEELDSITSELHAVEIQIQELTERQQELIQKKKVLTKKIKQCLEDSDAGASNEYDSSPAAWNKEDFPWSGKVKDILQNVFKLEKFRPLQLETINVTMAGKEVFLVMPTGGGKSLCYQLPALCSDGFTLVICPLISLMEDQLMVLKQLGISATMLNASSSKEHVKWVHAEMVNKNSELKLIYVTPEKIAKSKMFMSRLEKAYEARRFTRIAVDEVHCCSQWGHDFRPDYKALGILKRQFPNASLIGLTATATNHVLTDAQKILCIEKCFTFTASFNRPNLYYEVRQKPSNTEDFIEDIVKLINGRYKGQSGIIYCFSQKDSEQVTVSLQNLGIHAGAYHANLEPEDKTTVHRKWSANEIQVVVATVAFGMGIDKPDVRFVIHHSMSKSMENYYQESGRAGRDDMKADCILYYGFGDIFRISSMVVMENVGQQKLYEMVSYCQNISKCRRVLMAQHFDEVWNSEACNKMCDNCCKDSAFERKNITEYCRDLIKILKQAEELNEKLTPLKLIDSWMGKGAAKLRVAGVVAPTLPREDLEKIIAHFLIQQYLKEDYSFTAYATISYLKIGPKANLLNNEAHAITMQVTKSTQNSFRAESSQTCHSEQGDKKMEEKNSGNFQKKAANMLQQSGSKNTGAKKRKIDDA
Flap endonuclease 1 (Homo sapiens), sequence (P39748 whole entry, looked up): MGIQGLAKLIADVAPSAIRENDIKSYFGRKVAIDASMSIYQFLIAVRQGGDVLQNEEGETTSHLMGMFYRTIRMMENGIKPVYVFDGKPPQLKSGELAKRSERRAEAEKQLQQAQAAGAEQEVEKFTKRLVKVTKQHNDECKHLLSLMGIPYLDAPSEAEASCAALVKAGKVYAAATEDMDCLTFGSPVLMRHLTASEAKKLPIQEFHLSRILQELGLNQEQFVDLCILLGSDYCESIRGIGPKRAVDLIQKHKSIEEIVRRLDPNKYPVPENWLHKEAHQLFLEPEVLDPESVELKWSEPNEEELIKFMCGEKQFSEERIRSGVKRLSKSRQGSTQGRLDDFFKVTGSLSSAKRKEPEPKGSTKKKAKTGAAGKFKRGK
Chromobox protein homolog 1 (Homo sapiens), sequence (P83916 whole entry, looked up): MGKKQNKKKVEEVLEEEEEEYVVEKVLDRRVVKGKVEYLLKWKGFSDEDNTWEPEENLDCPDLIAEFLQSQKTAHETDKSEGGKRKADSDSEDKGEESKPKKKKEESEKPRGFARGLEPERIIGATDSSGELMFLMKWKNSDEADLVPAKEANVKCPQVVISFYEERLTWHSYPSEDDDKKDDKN
Ubiquitin carboxyl-terminal hydrolase 2 (Homo sapiens), sequence (O75604 whole entry, looked up): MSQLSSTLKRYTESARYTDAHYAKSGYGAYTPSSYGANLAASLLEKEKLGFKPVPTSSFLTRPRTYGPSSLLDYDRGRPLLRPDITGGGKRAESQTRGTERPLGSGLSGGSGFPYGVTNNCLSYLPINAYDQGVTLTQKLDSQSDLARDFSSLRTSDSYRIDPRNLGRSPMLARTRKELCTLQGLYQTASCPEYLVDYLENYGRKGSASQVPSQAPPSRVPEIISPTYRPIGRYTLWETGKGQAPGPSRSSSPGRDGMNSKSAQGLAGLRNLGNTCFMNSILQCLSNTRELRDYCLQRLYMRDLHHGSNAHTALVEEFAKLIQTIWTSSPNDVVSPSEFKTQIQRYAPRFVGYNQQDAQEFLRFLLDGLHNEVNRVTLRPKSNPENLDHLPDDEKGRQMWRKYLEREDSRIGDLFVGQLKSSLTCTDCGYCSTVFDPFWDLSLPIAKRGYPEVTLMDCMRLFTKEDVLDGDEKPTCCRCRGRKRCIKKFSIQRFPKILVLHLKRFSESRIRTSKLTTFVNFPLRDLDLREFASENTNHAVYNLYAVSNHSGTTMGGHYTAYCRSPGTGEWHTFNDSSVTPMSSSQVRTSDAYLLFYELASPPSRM
M-phase phosphoprotein 8 (Homo sapiens), sequence (Q99549 whole entry, looked up): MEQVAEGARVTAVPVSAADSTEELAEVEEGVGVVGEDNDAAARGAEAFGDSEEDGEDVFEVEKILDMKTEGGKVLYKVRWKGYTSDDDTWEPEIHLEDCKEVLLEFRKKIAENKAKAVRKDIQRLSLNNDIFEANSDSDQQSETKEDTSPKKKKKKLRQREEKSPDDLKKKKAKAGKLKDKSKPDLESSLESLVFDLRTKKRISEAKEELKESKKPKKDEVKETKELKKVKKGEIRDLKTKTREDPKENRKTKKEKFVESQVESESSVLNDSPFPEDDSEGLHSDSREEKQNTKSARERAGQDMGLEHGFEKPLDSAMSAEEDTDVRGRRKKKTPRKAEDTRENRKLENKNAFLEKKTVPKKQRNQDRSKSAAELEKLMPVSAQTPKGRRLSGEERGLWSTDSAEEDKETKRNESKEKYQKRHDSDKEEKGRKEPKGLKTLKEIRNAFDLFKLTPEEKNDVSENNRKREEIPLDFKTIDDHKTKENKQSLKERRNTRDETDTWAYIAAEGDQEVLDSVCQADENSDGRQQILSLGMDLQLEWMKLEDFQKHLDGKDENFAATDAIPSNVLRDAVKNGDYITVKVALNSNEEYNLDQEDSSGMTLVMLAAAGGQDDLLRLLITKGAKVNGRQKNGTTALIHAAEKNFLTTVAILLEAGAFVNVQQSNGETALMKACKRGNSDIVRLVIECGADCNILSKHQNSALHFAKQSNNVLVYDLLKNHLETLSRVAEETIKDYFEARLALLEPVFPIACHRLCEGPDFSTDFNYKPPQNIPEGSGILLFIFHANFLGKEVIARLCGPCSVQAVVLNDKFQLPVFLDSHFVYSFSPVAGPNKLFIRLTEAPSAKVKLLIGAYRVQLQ
DNA polymerase III PolC-type (Bacillus subtilis (strain 168)), sequence (P13267 whole entry, looked up): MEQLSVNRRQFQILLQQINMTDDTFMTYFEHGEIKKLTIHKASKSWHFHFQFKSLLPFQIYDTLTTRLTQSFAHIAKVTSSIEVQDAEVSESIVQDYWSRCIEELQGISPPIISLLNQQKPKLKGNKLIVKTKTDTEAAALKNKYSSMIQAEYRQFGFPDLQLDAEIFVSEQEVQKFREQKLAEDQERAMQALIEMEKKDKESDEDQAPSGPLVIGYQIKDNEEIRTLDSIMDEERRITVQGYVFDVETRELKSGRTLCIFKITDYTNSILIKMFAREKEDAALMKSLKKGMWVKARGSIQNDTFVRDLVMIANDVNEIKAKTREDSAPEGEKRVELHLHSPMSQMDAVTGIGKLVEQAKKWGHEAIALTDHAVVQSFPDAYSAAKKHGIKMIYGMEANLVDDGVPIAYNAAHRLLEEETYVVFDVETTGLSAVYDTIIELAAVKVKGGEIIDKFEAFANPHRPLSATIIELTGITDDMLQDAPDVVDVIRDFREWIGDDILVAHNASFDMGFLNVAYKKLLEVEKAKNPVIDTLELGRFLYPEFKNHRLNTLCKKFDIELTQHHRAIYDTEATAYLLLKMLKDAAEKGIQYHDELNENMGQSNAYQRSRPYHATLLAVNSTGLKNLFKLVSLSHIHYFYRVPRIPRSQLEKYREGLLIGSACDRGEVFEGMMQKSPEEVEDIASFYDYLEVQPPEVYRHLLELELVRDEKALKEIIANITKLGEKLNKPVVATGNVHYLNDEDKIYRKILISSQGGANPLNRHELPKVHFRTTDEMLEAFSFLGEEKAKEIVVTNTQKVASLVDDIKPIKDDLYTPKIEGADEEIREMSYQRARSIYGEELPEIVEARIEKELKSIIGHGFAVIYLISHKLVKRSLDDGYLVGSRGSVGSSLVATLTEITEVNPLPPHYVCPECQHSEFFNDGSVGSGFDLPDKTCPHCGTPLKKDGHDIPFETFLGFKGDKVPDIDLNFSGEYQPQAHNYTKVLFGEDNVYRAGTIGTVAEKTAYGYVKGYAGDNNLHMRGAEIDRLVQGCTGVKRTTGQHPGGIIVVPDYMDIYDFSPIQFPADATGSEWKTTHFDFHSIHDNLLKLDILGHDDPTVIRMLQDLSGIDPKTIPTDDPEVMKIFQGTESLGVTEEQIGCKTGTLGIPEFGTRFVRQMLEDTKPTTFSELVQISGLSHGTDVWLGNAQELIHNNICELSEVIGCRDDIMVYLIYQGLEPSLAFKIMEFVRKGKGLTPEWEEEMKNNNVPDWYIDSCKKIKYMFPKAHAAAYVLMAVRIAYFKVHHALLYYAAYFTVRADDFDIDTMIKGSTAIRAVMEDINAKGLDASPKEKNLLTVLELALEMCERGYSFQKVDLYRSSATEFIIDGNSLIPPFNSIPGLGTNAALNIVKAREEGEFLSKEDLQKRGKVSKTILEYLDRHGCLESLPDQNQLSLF

COc1ccc2c(c1OC)C(=O)O[C@H]2[C@@H]1c2cc3c(cc2CCN1C)OCO3
not listed: [15] | [16] | [17] | [18] | [19] | [20]
inactive: all other assays above

O=c1c(-c2ccc(O)cc2)coc2cc(O)cc(O)c12
inactive: [15]

CCN1CCC[C@H]1CNC(=O)c1c(O)c(Cl)cc(Cl)c1OC
inactive: [15]

COC(=O)[C@@H]1[C@H]2C[C@H]3c4[nH]c5ccccc5c4CCN3C[C@@H]2CC[C@@H]1O
inactive: [15]

C[C@H]1O[C@@H](n2cc(F)c(=O)[nH]c2=O)[C@H](O)[C@@H]1O
inactive: [15]

O=C(CCCN1CCC2(CC1)C(=O)NCN2c1ccccc1)c1ccc(F)cc1
not listed: [8] | [13] | [15] | [17] | [18] | [19] | [20]
inactive: all other assays above

CCC1(c2ccc(N)cc2)CCC(=O)NC1=O (stereo not drawn)
not listed: [11]
inactive: all other assays above

C=C(C)[C@H]1CN[C@H](C(=O)O)[C@H]1CC(=O)O
not listed: [7] | [17]
inactive: all other assays above
